In the supplement of paper PMC6555819:

What follows are sequences tested on PPARg homodimer (NR concentration 180 nM) (assay: PBM binding z-score (relative to random genomic background probes); higher = stronger binding; sequences stand for … in GC…GCGATTGACAGCGTAGAATGAAGG).
Method in brief: (§1)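 Random background probes are the reference for binding z-scores. These scores derive from regression-normalized fluorescence on custom Agilent 4×180K protein-binding microarrays incubated 1 h with ligand-free nuclear receptor dimers. Binding was detected with antibodies against each partner (one per run).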

| Sequence | PBM binding z-score |
| --- | --- |
| CCGACTGGGCCAAAGGTTACCATACTCAGTACGA | 1.31 |
| AGTAAAAGTTCATCTAGGTAACGTAAGATATGCT | 2.75 |
| CCTTACGGGTCACTGACAGGTTATATCATTTGGA | 2.85 |
| GCGACTGGGGCATCAGCAGCTTACCATAACTTAA | -0.268 |
| GCTGCTAGGTCAACTAATGGTCAGCTAAAGCTCG | 1.66 |
| CCTACTGGGCCACGAAGGGTCATTGATTCAGTGA | 1.51 |
| ACAGACAGGTGATGAAGGTAACTAAGGCTATCAT | 0.053 |
| TCTTGTAGATCAAGCAGGTTGAGAAAGCCTGAGT | -0.463 |
| TCTATTAGTTGATTAGGGCGACCGAAACAGCGGA | 0.93 |
| CTACCAAGGTGAGCAAGGTCGTTGATTACTATTC | 0.031 |
| ATCGAAAGGTCGTGAGGTGGGTATACAGAAAGGC | 3.69 |
| CTCGAAAGGTCGCTTGAGGTGAGTATACGGATAA | 1.47 |
| CCTTACGGGTCAAGGCTATAGCACGGGTGGTACG | 1.08 |
| AGAATGAGGTTATTAAGATTAGGGAATTGCGGTC | 1.01 |
| TCTCGGAGGACTCGAAAGGTCAGAGCTCGACATC | 1.63 |
| ATCTCTAGGTATAGTTCAGTGAAAGATCGATAGA | 1.8 |
| CATACTAGGTCACGAAAGGTCAAAGTCGAATGAC | 3.01 |
| CCTACTGGGCCCAAGGTCATTGATTCCAATGCTC | 1.42 |
| GGAACGATGGCAAGTTGATAGCAGAGTTTGATGG | -1.16 |
| TCTTGTAGATCATAGGTTAAGAAAGCCGAAGCCT | 0.856 |

| Sequence | PBM binding z-score |
| --- | --- |
| CGTCCAAGGTCAAAGGCCAGTGAAGAGATGACGG | 3.37 |
| TCATATAGGTAAACAAGTGAAAGTCCGTAAGTTA | 0.811 |
| CCTTACGGGTCACTGACAGGTTATAACATTTGGA | 2.85 |
| ATATGTACGTTATCGGGTCATTCAGTTTGCGCAT | 1.32 |
| CCTTCTGGGCCAAGGTCATTGATCAGTCAAAGCA | 1.45 |
| TCTATTCGTTGAAGGGCAACCGACGAGTCCGTTT | 0.703 |
| CATAGTTGGTCAGGAGGTCACACACCGGATATGA | 3.84 |
| CGTCCAAGGTCAGCAGGTCAGTGATAGCGACGTG | 2.53 |
| AACTCTAGGTAACAAGTTCAGTGAAAGAGAGGAC | 0.677 |
| CCTACTGGGCCATTCAGAGTTCATTGATCATATG | 0.849 |
| CCTACTGGTCCAAAAAGGTCATTGATGCCGATAA | 3.82 |
| AGAATGAGGTTAACATCAGGGAAACAGAATACAT | 1.12 |
| CCTACTGGGCCAAAGGTCATTAATTCCAATGCTC | 4.75 |
| TAGCCTGGGTCAGATCGGGCCAGTATACGCTATA | -0.849 |
| ACAGACAGGTGATGGAGGTAACTCAGGCTATCAT | -0.281 |
| AGAATGAGGTTATTACGATCAGGGAATTGCGGTC | 0.902 |
| TCCTGTAGATCAATAGAGGTTAAGAAAGTGCGCT | 0.185 |
| ACAGACAGGTGATGAGGGTAACTCAGGCTATCAT | 0.543 |
| GCTGCTAGGACAACTGATGGTCAGCTAAAGCTCG | -1.24 |
| ACTAGCAGGCCAAGTTTGGGTCACTCGAACAAAG | 0.399 |

What follows are sequences tested on PXR:RXRa (NR concentration 270 nM, RXRa partner concentration 90 nM) in the same assay as above.
Method in brief: as §1

| Sequence | PBM binding z-score |
| --- | --- |
| CCGACTGGGCCAAAGGTTACCATACTCAGTACGA | 1.75 |
| AGTAAAAGTTCATCTAGGTAACGTAAGATATGCT | 4.52 |
| CCTTACGGGTCACTGACAGGTTATATCATTTGGA | 3.69 |
| GCGACTGGGGCATCAGCAGCTTACCATAACTTAA | -0.462 |
| GCTGCTAGGTCAACTAATGGTCAGCTAAAGCTCG | 1.37 |
| CCTACTGGGCCACGAAGGGTCATTGATTCAGTGA | 3.23 |
| ACAGACAGGTGATGAAGGTAACTAAGGCTATCAT | 0.0666 |
| TCTTGTAGATCAAGCAGGTTGAGAAAGCCTGAGT | 0.124 |
| TCTATTAGTTGATTAGGGCGACCGAAACAGCGGA | 0.452 |
| CTACCAAGGTGAGCAAGGTCGTTGATTACTATTC | 1.79 |
| ATCGAAAGGTCGTGAGGTGGGTATACAGAAAGGC | 3.36 |
| CTCGAAAGGTCGCTTGAGGTGAGTATACGGATAA | 4.26 |
| CCTTACGGGTCAAGGCTATAGCACGGGTGGTACG | 2.58 |
| AGAATGAGGTTATTAAGATTAGGGAATTGCGGTC | 1.02 |
| TCTCGGAGGACTCGAAAGGTCAGAGCTCGACATC | 3.16 |
| ATCTCTAGGTATAGTTCAGTGAAAGATCGATAGA | 0.83 |
| CATACTAGGTCACGAAAGGTCAAAGTCGAATGAC | 7.08 |
| CCTACTGGGCCCAAGGTCATTGATTCCAATGCTC | 3.24 |
| GGAACGATGGCAAGTTGATAGCAGAGTTTGATGG | -0.323 |
| TCTTGTAGATCATAGGTTAAGAAAGCCGAAGCCT | 0.84 |

| Sequence | PBM binding z-score |
| --- | --- |
| CGTCCAAGGTCAAAGGCCAGTGAAGAGATGACGG | 4.39 |
| TCATATAGGTAAACAAGTGAAAGTCCGTAAGTTA | 0.871 |
| CCTTACGGGTCACTGACAGGTTATAACATTTGGA | 3.67 |
| ATATGTACGTTATCGGGTCATTCAGTTTGCGCAT | 3.32 |
| CCTTCTGGGCCAAGGTCATTGATCAGTCAAAGCA | 3.33 |
| TCTATTCGTTGAAGGGCAACCGACGAGTCCGTTT | 0.999 |
| CATAGTTGGTCAGGAGGTCACACACCGGATATGA | 4.52 |
| CGTCCAAGGTCAGCAGGTCAGTGATAGCGACGTG | 3.41 |
| AACTCTAGGTAACAAGTTCAGTGAAAGAGAGGAC | 1.37 |
| CCTACTGGGCCATTCAGAGTTCATTGATCATATG | 4.72 |
| CCTACTGGTCCAAAAAGGTCATTGATGCCGATAA | 5.11 |
| AGAATGAGGTTAACATCAGGGAAACAGAATACAT | 1.43 |
| CCTACTGGGCCAAAGGTCATTAATTCCAATGCTC | 5.26 |
| TAGCCTGGGTCAGATCGGGCCAGTATACGCTATA | 0.931 |
| ACAGACAGGTGATGGAGGTAACTCAGGCTATCAT | -0.304 |
| AGAATGAGGTTATTACGATCAGGGAATTGCGGTC | 1.26 |
| TCCTGTAGATCAATAGAGGTTAAGAAAGTGCGCT | 2.91 |
| ACAGACAGGTGATGAGGGTAACTCAGGCTATCAT | 0.296 |
| GCTGCTAGGACAACTGATGGTCAGCTAAAGCTCG | -1.1 |
| ACTAGCAGGCCAAGTTTGGGTCACTCGAACAAAG | 0.625 |
